In PubChem BioAssay (NCI):
This is part of a sample that, as a whole, favours compounds with a hit. Of some 83,000 tested, about 20% had one in any assay.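 Plates (96-well) were seeded with cells, treated with compound at one concentration, and incubated for 48 hours before percent growth was determined.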 A number with no mark means an inactive call. Activity calls are given as the source filed them. Rule for the calls: active = growth percent below 10; inactive = the rest.

Key:
Test in all cases: NCI-60 one-dose screen, 48 h (100 = growth as untreated, 0 = no growth, -100 = all killed)
NCI-H23 lung = conditions: 10 µM unless noted
NCI-H226 lung = conditions: 10 µM unless noted
NCI-H322M lung = conditions: 10 µM unless noted
HOP-62 NSCLC = conditions: 10 µM unless noted
NCI-H460 lung = conditions: 10 µM unless noted
HOP-92 NSCLC = conditions: 10 µM unless noted
NCI-H522 lung = conditions: 10 µM unless noted
A549/ATCC NSCLC = conditions: 10 µM unless noted
786-0 renal = conditions: 10 µM unless noted
COLO 205 colon = conditions: 10 µM unless noted
DU-145 prostate = conditions: 10 µM unless noted
K-562 leukemia = conditions: 10 µM unless noted
MALME-3M melanoma = conditions: 10 µM unless noted
MDA-MB-231 breast = conditions: 10 µM unless noted
SF-268 CNS = conditions: 10 µM unless noted
SF-295 CNS = conditions: 10 µM unless noted
SF-539 CNS = conditions: 10 µM unless noted
UACC-257 melanoma = conditions: 10 µM
M14 melanoma = conditions: 10 µM unless noted
RXF 393 renal = conditions: 10 µM unless noted

SMILES | growth (NCI-H23 lung) | growth (NCI-H226 lung) | growth (NCI-H322M lung) | growth (HOP-62 NSCLC) | growth (NCI-H460 lung) | growth (HOP-92 NSCLC) | growth (NCI-H522 lung) | growth (A549/ATCC NSCLC) | growth (786-0 renal) | growth (COLO 205 colon) | growth (DU-145 prostate) | growth (K-562 leukemia) | growth (MALME-3M melanoma) | growth (MDA-MB-231 breast) | growth (SF-268 CNS) | growth (SF-295 CNS) | growth (SF-539 CNS) | growth (UACC-257 melanoma) | growth (M14 melanoma) | growth (RXF 393 renal)
Cc1ccc(-c2cc(-c3cccc4ccccc34)n3c(n2)nc2ccccc23)cc1 | 82% | 57.9% | 90.6% | 67.5% | 21.9% | 71.6% | 76.9% | 39.6% | 47.6% | 59.7% | 69.4% | 51.1% | 32.2% | 73.1% | 66.4% | 40.9% | 49.4% | 75.1% | 61.5% | 
Cc1cc(O)c(=O)cc2c1C[C@H]1CC(C)(C)/C=C/C[C@]3(C)Oc4cc(=O)c(O)cc(C)c4C[C@H]3C[C@H](O)[C@@]1(C)O2 | -10.9% (active) | 14.7% | 16% | -12.4% (active) | 0.132% (active) | -16.1% (active) | -26.9% (active) | -0.223% (active) | -24.3% (active) | -10.3% (active) | 16.1% | -42.7% (active) | -8.22% (active) | 17.4% | 16.6% | 4.92% (active) | 7.55% (active) |  | -25.9% (active) | 5.24% (active)
O=c1c2c(O)cccc2oc2c3c(cc(O)c12)O[C@H]1OC=C[C@@H]31 | 59.9% | 88.7% | 88.4% | 82.4% | 73.5% | 88.7% | 79.9% | 61% | 98.9% | 75.1% | 98% | 96.2% | 95.2% | 83.2% | 94.7% | 89.5% | 98.4% |  | 101% | 99.1%
COc1ccc2oc3c4[nH]c5ccccc5c4c4c(c3c2c1)C(=O)N(O)C4=O | 91.8% | 93.8% | 108% | 102% | 99.5% | 81% | 99.3% | 108% | 101% | 111% | 101% | 98.3% | 105% | 95.7% | 100% | 106% | 98% | 106% | 102% | 
Cc1occc1-c1nc2s/c(=C\c3cn(-c4ccccc4)nc3-c3ccccc3)c(=O)n2n1 | 88.5% | 97.4% | 107% | 118% | 103% | 67.8% | 92.3% | 95.7% | 101% | 118% | 106% | 106% | 101% | 97.8% | 101% | 101% | 91.2% | 96% | 100% | 
COc1cc(C(=O)C[n+]2ccc3ccccc3c2)cc(OC)c1OC | 96.6% | 95.9% | 98.3% | 97.3% | 101% | 80% | 92.9% | 105% | 102% | 103% | 105% | 91.7% | 91.5% | 93.3% | 100% | 100% | 100% | 103% | 98.1% | 101%
COc1c([C@@H](CC(C)C)OC(C)=O)ccc2c1C(=O)OCc1cc(C)cc(O)c1O2 | 23.7% | 43.5% | 54.3% | 24.5% | 8.61% (active) | 3.04% (active) | 20.2% | 13.6% | 80.5% | 9.55% (active) | 26.7% | 16.9% | 19% | 35.7% | 33% | 31.8% | 55.6% |  | 44.3% | 64.1%
CC(=O)NC(C)(C)C(=O)N[C@@H](C)C(=O)NC(C)(C)C(=O)N[C@@H](C)C(=O)NC(C)(C)C(=O)N[C@@H](C)C(=O)N[C@@H](CCC(N)=O)C(=O)NC(C)(C)C(=O)N[C@H](C(=O)NC(C)(C)C(=O)NCC(=O)N[C@@H](CC(C)C)C(=O)NC(C)(C)C(=O)N1CCC[C@H]1C(=O)N[C@H](C(=O)NC(C)(C)C(=O)NC(C)(C)C(=O)N[C@@H](CCC(N)=O)C(=O)N[C@@H](CCC(N)=O)C(=O)N[C@H](CO)CC1CCCCC1)C(C)C)C(C)C | 21.6% [5 µM] | 35% [5 µM] | 94.2% [5 µM] | 46.3% [5 µM] | 45.1% [5 µM] | -13.3% [5 µM] (active) | 6.15% [5 µM] (active) | 48.1% [5 µM] | 78.6% [5 µM] | -12% [5 µM] (active) | 55.5% [5 µM] | 24.3% [5 µM] | -41.4% [5 µM] (active) | 55.3% [5 µM] | 46.9% [5 µM] | 23.9% [5 µM] | 29.3% [5 µM] |  | 4.76% [5 µM] (active) | 55.8% [5 µM]
